# Source: the antibiotic and cytotoxicity screens of Wong et al. (2023)
# Among all 39,000 compounds or so, about 3,300 (8.5%) were called active. The entries come from a sample that favours actives as a whole.
# Tested on: HepG2
# Experiment: cytotoxicity call (relative viability < 0.9)
# Settings: 10 µM
row,Compound,cytotoxicity call
1,C[C@@H]1CCCCO[C@@H](CN(C)Cc2ccc(Cl)c(Cl)c2)[C@@H](C)CN([C@H](C)CO)C(=O)c2cc(NC(=O)Nc3ccccc3)ccc2O1,inactive
2,C[C@@H]1CCCCO[C@@H](CN(C)Cc2ccncc2)[C@@H](C)CN([C@@H](C)CO)C(=O)c2cc(NC(=O)Nc3ccc(C(F)(F)F)cc3)ccc2O1,inactive
3,Cc1ccc(S(=O)(=O)Nc2cccc3c2O[C@@H](CN(C)Cc2ccc(-c4ccccc4)cc2)[C@@H](C)CN([C@H](C)CO)C3=O)cc1,active
4,C[C@@H]1CCCCO[C@@H](CN(C)C(=O)Cc2ccccc2)[C@H](C)CN([C@H](C)CO)C(=O)c2cc(NC(=O)Nc3ccccc3)ccc2O1,inactive
5,C[C@@H]1CN([C@H](C)CO)C(=O)CCCn2cc(nn2)CO[C@H]1CN(C)S(=O)(=O)c1ccc(Cl)cc1,inactive
6,CCCNCC(O)COc1ccccc1C(=O)CCc1ccccc1.Cl (configuration not stated),active
7,C[C@@H]1CN([C@@H](C)CO)C(=O)c2cccc(NC(=O)C3CC3)c2O[C@@H]1CN(C)S(=O)(=O)c1cccs1,inactive
8,C[C@@H]1CN([C@H](C)CO)C(=O)c2cccc(NC(=O)Nc3ccc(C(F)(F)F)cc3)c2O[C@H]1CN(C)Cc1ccc(C(=O)Nc2ccccc2N)cc1,inactive
9,C[C@@H]1CN([C@@H](C)CO)S(=O)(=O)c2ccc(C#Cc3ccncc3)cc2O[C@@H]1CN(C)C(=O)C1CCCCC1,active
10,CC(C)OC(=O)OCOP(=O)(CO[C@H](C)Cn1cnc2c(N)ncnc21)OCOC(=O)OC(C)C,inactive
11,C[C@@H]1CN([C@@H](C)CO)C(=O)c2cccc(NS(=O)(=O)c3cn(C)cn3)c2O[C@@H]1CN(C)S(C)(=O)=O,inactive
12,CO[C@H]1CN(C)C(=O)c2cc(NC(=O)CC(F)(F)F)ccc2OC[C@@H](C)N(S(=O)(=O)c2cn(C)cn2)C[C@@H]1C,inactive
13,Cc1ccc(S[C@]2(C(=O)NC3CC3)CC(=O)N(Cc3cc(C(F)(F)F)cc(C(F)(F)F)c3)[C@@H]2c2ccc(CO)cc2)cc1,inactive
14,Cc1ccc(S(=O)(=O)Nc2ccc3c(c2)C(=O)N([C@H](C)CO)C[C@@H](C)[C@H](CN(C)Cc2ccc(Cl)c(Cl)c2)OCCCC[C@@H](C)O3)cc1,active
15,C[C@@H]1CN([C@H](C)CO)C(=O)Cc2cc(NC(=O)Nc3cccc4ccccc34)ccc2O[C@H]1CN(C)Cc1ccc(C(=O)Nc2ccccc2N)cc1,inactive
